From PubChem
Most compounds without a hit are left out; they make up all but 5.7% or so of the library.
rCAG binder – binders of r(CAG) RNA repeats, primary screen, biochemical, fluorescence; AID 651821, 2012; inhibition, % at 3 µM; 370,000 compounds, 1.3% hits; r(CAG) RNA repeat, TO-PRO-1 dye displacement fluorescence;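 active = inhibition above the plate cutoff, the mean of all test compounds on that plate plus 3 SD, cut at about 35% in these data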;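 also: higher means more dye released from RNA so lower well fluorescence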
MPTP inh – mitochondrial permeability transition pore inhibitors, primary screen, biochemical, isolated mouse mitochondria, absorbance; Ca2+ swelling absorbance, 30 min; inhibition, % at 10 µM; 360,000 compounds, 1.4% hits; AID 602449, 2012;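 active = inhibition of 50% or more, scaled per plate between neutral and stimulator controls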
FAS TE block – FAS thioesterase domain inhibitors, primary screen, biochemical, fluorescence intensity, uHTS | Fatty acid synthase (Homo sapiens), P49327 | recombinant FAS-TE, OMFH fluorogenic substrate, fluorescence endpoint | inhibition, % at 15 µM | AID 602261, 2012 | 360,000 compounds, 0.67% hits;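 active = compounds whose normalised, plate-corrected inhibition of enzyme fluorescence in the single-dose primary screen is 50% or more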
Target sequence (P49327 whole entry, looked up, the tested form may be a part): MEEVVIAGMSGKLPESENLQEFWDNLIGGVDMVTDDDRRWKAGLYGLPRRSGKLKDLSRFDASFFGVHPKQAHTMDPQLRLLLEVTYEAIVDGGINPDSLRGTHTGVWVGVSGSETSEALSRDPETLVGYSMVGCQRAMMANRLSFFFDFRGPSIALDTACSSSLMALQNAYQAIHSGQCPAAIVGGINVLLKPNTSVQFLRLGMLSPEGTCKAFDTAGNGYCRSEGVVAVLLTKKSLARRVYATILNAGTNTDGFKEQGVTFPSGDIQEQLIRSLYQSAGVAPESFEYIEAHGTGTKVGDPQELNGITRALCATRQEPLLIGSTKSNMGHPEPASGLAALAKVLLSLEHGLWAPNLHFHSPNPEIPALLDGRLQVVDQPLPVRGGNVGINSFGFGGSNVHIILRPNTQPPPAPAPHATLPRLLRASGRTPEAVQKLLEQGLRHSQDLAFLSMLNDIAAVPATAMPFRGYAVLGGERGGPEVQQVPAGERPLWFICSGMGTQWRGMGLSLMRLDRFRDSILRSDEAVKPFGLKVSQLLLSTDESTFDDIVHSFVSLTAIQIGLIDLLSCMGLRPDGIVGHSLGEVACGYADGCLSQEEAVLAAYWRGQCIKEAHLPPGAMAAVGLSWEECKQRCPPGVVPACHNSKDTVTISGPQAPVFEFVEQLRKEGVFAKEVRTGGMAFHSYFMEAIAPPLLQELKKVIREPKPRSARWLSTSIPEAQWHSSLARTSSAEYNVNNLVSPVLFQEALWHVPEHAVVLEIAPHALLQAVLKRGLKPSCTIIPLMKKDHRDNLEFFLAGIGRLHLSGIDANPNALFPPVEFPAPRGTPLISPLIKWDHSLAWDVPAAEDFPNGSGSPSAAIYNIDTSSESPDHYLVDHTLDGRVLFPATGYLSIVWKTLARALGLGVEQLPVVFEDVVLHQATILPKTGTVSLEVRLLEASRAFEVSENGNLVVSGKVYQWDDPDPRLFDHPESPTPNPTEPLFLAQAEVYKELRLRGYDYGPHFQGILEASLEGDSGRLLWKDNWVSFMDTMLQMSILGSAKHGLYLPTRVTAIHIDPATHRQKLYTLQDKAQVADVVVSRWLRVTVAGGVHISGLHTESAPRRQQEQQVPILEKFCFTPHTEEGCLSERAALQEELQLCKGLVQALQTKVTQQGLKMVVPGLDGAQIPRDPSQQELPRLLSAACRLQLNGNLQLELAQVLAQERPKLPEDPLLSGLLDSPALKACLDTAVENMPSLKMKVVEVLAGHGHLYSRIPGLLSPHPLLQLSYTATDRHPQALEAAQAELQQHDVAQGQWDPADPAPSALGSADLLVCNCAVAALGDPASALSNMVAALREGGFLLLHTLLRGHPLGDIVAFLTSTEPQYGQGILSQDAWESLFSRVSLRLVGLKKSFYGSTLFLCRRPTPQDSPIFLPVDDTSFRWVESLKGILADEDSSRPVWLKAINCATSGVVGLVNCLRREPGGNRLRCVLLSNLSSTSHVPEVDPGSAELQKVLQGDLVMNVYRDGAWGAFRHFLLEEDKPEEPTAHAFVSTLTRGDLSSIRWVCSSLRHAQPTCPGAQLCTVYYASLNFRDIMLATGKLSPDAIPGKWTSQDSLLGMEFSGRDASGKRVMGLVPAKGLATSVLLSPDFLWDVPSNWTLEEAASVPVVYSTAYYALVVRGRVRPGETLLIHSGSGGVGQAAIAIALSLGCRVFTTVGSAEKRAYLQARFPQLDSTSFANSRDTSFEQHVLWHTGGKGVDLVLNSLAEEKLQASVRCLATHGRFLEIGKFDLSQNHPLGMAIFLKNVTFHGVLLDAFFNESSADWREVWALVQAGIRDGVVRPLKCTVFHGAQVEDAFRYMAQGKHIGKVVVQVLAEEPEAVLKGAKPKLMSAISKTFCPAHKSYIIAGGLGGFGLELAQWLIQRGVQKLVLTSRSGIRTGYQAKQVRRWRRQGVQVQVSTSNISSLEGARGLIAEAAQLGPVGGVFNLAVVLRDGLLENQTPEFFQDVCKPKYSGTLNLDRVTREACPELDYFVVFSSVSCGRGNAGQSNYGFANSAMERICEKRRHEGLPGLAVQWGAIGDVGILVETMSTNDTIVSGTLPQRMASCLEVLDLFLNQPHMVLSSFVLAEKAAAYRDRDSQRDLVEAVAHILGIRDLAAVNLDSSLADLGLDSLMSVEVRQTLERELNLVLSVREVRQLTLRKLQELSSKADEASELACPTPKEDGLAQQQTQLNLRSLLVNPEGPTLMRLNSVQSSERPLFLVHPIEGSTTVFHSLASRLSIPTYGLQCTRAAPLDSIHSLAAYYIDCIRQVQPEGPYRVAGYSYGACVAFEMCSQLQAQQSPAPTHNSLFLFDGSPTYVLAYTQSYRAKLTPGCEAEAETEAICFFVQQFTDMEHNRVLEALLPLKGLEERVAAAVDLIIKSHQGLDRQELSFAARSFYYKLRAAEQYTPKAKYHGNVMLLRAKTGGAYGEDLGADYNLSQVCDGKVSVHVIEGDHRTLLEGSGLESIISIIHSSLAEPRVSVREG
NR3A LBD binder – binders of NR3A ligand-binding domain, primary screen, biophysical, differential scanning fluorimetry, uHTS; Glutamate receptor ionotropic, NMDA 3A (GRIN3A) ligand-binding domain; NR3A LBD differential scanning fluorimetry, Tm shift; 0% = protein alone, 100% = glycine-bound protein; Tm shift relative to glycine control, % at 25 µM; 340,000 compounds, 2.5% hits; AID 1259313, 2017;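 active = melting temperature shift of at least 10% of the positive control shift, at one fixed dose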
Myeloid diff MLP – induction of myeloid progenitor differentiation, primary screen, cell-based, flow cytometry, MLPCN library | AID 624256, 2012 | ER-HoxA9 myeloid progenitors, lysozyme-GFP differentiation | 360,000 compounds, 1% hits | calls only at 10 µM;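 active = normalized GFP-positive differentiation at or above the plate's own cutoff, the solvent-only control mean plus 3 SD; inconclusive = no clear call, values can overlap the other calls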;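 also: cells exposed to compound for four days before flow analysis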
FAS-TE inh conf – FAS thioesterase domain inhibitors, confirmation, biochemical, fluorescence intensity, single concentration | shares compounds with FAS TE block | recombinant FAS-TE, OMFH fluorogenic substrate | inhibition, % at 15 µM | 2,300 compounds, 45% hits;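 active = compounds inhibiting the enzyme by at least 50% at 15 µM in any one of the replicates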
Of the large screens only hits and unclear results are named; the others gave an inactive call (follow-up assays come after a bar, where shown).

O=[N+]([O-])c1ccccc1SNc1ccccc1	none (no result: NR3A LBD binder)
CCOC(=O)c1ccc(NC(=O)C(=O)NCCc2ccc(OC)cc2)cc1	none
CCCC(=O)Nc1ccc(S(=O)(=O)Nc2cc(OC)nc(OC)n2)cc1	none
Cc1ccc(S(=O)(=O)N2CCCC2C(=O)N2CCN(c3ccccc3)CC2)cc1C (stereo not drawn)	none (no result: MPTP inh, FAS TE block, NR3A LBD binder, Myeloid diff MLP)
O=C1[C@H]2[C@@H](c3ccc(F)cc3)N3C(=O)N(c4cccc(Br)c4)C(=O)[C@@]3(Cc3ccc(Cl)cc3)[C@H]2C(=O)N1C1CCCCC1	none
COc1ccc2cc3cc(C(=O)N4CCCCC4C)oc3nc2c1 (stereo not drawn)	FAS TE block 75.4, Myeloid diff MLP active | FAS-TE inh conf 62.4
O=C(CN1CCN(S(=O)(=O)c2ccccc2)CC1)Nc1ccc(Cl)c([N+](=O)[O-])c1	FAS TE block 78 | FAS-TE inh conf inactive
CC(=O)Nc1ccc(NC(=O)Nc2cccc3ccccc23)cc1	none
N#CC1=C(N)NC(SCC(=O)c2ccccc2)=C(C#N)C12CCCC2	none
O=C(NC1CCCC1)C1(C(=O)C2CC2)CC(c2ccccc2C(F)(F)F)=NO1 (stereo not drawn)	none (no result: MPTP inh, FAS TE block, NR3A LBD binder, Myeloid diff MLP)
N#CC12CCCCC1CC1CCCCC1(C#N)N2CCO (stereo not drawn)	none
COc1cc(NC(=O)c2ccc3c(SCC(=O)O)c4c(nc3c2)CCCC4)cc(OC)c1OC	none
Cc1c(Cl)c([N+](=O)[O-])nn1CCCC(=O)N(Cc1ccccc1)Cc1ccccc1	FAS TE block 63 | FAS-TE inh conf 61
O=S1(=O)N[C@@H](Cc2ccccc2)COc2cc(NC3CC3)ccc21	none (no result: MPTP inh, FAS TE block, NR3A LBD binder, Myeloid diff MLP)
COc1ccc(S(=O)(=O)N2CCCCC2)cc1NC(=O)c1cccc(S(=O)(=O)N2CC(C)OC(C)C2)c1 (stereo not drawn)	FAS TE block 65 | FAS-TE inh conf inactive
COc1cccc(NC(=O)c2ccc(NS(=O)(=O)c3cccs3)cc2)c1	none
CC(C)Cn1c(O)c(N=NC(=O)c2cccc(S(=O)(=O)N3CCCCC3)c2)c2ccccc21	FAS TE block 57.7 | FAS-TE inh conf inactive
Cc1cc(C(C)(C)C)cc(C)c1COC(=O)CN1C(=O)NC2(CCCC2)C1=O	FAS TE block 52 | FAS-TE inh conf 56
CCOC1=C2[C@@H](CN(S(=O)(=O)c3ccc(C)cc3)[C@H]2c2ccc(Cl)cc2)[C@H]2C(=O)N(c3ccccc3)C(=O)[C@H]2C1	FAS TE block 62.0 (no result: NR3A LBD binder) | FAS-TE inh conf inactive
Cc1ccc(Cl)cc1N1CCN(C(=O)C2CCN(S(=O)(=O)c3cccnc3)CC2)CC1	FAS TE block 50.0 | FAS-TE inh conf inactive
Cn1cc(C2CC(c3ccccc3)=NN2C(=O)c2ccccc2)c2ccccc21 (stereo not drawn)	none
Cc1cc(C)n(Cc2ccc(C(=O)O)o2)n1	none
COC(=O)C1CN(C2CC2)CCS(=O)(=O)N1Cc1cn(Cc2ccc(F)cc2)nn1 (stereo not drawn)	none (no result: MPTP inh, FAS TE block, NR3A LBD binder, Myeloid diff MLP)
Cc1ccc2nc(-c3ccccc3)cc(C(=O)N3CCN(S(=O)(=O)c4c(C)noc4C)CC3)c2c1	FAS TE block 70.2 | FAS-TE inh conf inactive
CCOC(=O)C1CCN(C(=O)c2ccc3c(=O)n4nc(Nc5ccccc5OC)sc4nc3c2)CC1	FAS TE block 54.2 (no result: NR3A LBD binder) | FAS-TE inh conf 59.2
CCOC(=O)C1(C(=O)OCC)N=C(c2ccccc2)C=C1c1ccccc1	none (no result: MPTP inh, FAS TE block, NR3A LBD binder, Myeloid diff MLP)
O=C(/C=C/c1cccc([N+](=O)[O-])c1)NCCSc1ccccc1	FAS TE block 68.6 | FAS-TE inh conf 79.7
COc1ccc2cc3cc(C(=O)N4CCCCCC4)oc3nc2c1	FAS TE block 74.3 (no result: rCAG binder) | FAS-TE inh conf 55.7
COc1ccccc1NC(=O)c1ccccc1S(=O)(=O)c1ccc([N+](=O)[O-])cc1	FAS TE block 54 | FAS-TE inh conf 63
COC(=O)C1=C(C)N(Cc2cccc(C(F)(F)F)c2)C(=NCc2ccc(OC)cc2)NC1c1cccc(F)c1 (stereo not drawn)	none (no result: MPTP inh, FAS TE block, NR3A LBD binder, Myeloid diff MLP)
Cc1cccc(S(=O)(=O)NC(=O)C2(C)CCN2C(=O)C2(c3ccc(Cl)cc3)CC2)c1 (stereo not drawn)	none (no result: NR3A LBD binder)
O=C(CCn1c(=O)c2ccccc2n(Cc2cccc([N+](=O)[O-])c2)c1=O)N1CCc2ccccc2C1	FAS TE block 87 | FAS-TE inh conf 47
Cc1nn(Cc2c(F)c(F)c(F)c(F)c2F)c(C)c1NC(=O)c1cccc(COc2ccc(Cl)cc2)c1	none (no result: Myeloid diff MLP)
O=c1cc(-c2ccccc2)c2c(O)cc(O)cc2o1	none
CCOc1cccc(/C=N\NC(=O)c2cnccn2)c1O	none (no result: MPTP inh, FAS TE block, NR3A LBD binder, Myeloid diff MLP)
C/C(=N\Nc1nc(Cl)c(Cl)cc1Cl)c1ccc(S(=O)(=O)NCc2ccco2)cc1	FAS TE block 52 | FAS-TE inh conf inactive
Cc1ccc(C(=O)NCCSC(C)(C)C)cc1[N+](=O)[O-]	FAS TE block 56.0 | FAS-TE inh conf 56.0
Cc1ccc(C(=O)O/N=C(\N)Cc2cccs2)cc1[N+](=O)[O-]	FAS TE block 62 | FAS-TE inh conf 76
CC(C)NC(=O)c1sc(=S)n2c1[nH]c(=O)c1ccc(C(=O)NCCc3ccc(Cl)cc3)cc12	FAS TE block 64, Myeloid diff MLP inconclusive | FAS-TE inh conf inactive
CCOC(=O)N=Nc1c2ccccc2c2nc3no[nH]c3nc12	FAS TE block 87, NR3A LBD binder 25, Myeloid diff MLP inconclusive | FAS-TE inh conf 43
N#CCC[C@@H]1CC[C@]2(CCCN(Cc3ccccc3)C2)O1	none (no result: MPTP inh, FAS TE block, NR3A LBD binder, Myeloid diff MLP)
